Values joined by “and” are separate entries in the source; they are usually repeats but may differ in a detail not shown here. Equal values may be shown once. Screen size: about 340,000 compounds; about 5,100 (1.5%) were called active. Many of the other results were omitted from the sample, so actives are more common in it than they were. Unmarked numbers belong to inactive results.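 Rule for the calls: active = mean Tm shift, scaled 0 neutral to 100 positive control, at about 1.3% or above, every replicate too (limit read from the data); inconclusive = no clear call, values can overlap the other calls; inactive = the rest.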

The results in this text go back to PubChem BioAssay AID651658 (Broad Institute, 2012).

The target of the assay is Fibroblast growth factor 22 (Homo sapiens) (UniProt Q9HCT0). The assay is described as follows: FGF22 ligand-induced thermal stabilization – biophysical, thermal shift, single point, FGF22 synaptogenesis inhibitor project, primary screen (AID 651658). The settings on record: recombinant FGF22 thermal shift, SYPRO orange fluorescence; at 9.99 µM; active compounds read high; percent of sucrose octasulfate shift, DMSO zero.
Sequence of Fibroblast growth factor 22 (Homo sapiens) (Q9HCT0 whole entry, looked up): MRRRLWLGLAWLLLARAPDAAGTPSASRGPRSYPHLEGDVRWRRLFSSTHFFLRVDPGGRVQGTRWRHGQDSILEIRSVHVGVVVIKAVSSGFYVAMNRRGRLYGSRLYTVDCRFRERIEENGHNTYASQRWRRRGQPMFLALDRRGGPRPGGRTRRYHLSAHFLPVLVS
Consider `N#C[C@@H]1[C@H](c2ccccc2)[C@H](CO)N1C(=O)CN1CCOCC1`, for which the activity (Tm shift, normalised) was 0.041%.

As to `COc1ccc(CN(C)C[C@@H]2OCCCC[C@@H](C)Oc3ccc(NS(=O)(=O)c4ccc(F)cc4)cc3C(=O)N([C@@H](C)CO)C[C@H]2C)cc1`, the activity (Tm shift, normalised) was -0.218%.

Regarding `O=C(N/C(=C\c1ccc(F)cc1)C(=O)N1CCCCCC1)c1ccccc1`, the activity (Tm shift, normalised) was -0.445%.

With `COC(=O)C1=C(C(=O)OC)C(c2cc([N+](=O)[O-])ccc2O)c2sc(=O)[nH]c2S1` (stereo unspecified), the activity (Tm shift, normalised) was 43.5% (active).

Regarding `CCC(=O)Nc1ccc2c(c1)C(=O)N(C)[C@@H]1CC[C@@H](CC(=O)NCc3ccccc3Cl)O[C@H]1CO2`, the activity (Tm shift, normalised) is -0.111%.

As to `CCC(C)N(C(=O)CSc1nnnn1-c1ccccc1OC)C1CCS(=O)(=O)C1` (stereo unspecified), the activity (Tm shift, normalised) was -0.269%.

As for `CN1CCN(C(=O)C[C@H]2CC[C@H]3[C@@H](COc4ccc(NC(=O)C5CCC5)cc4C(=O)N3C)O2)CC1`, the activity (Tm shift, normalised) is -0.349%.

As to `CC(C(=O)O)n1cnc2sc3c(c2c1=O)CCCC3` (stereo unspecified), the activity (Tm shift, normalised) was 43.5% (active).

Consider `COc1ccccc1S(=O)(=O)N(C)C[C@H]1Oc2cc(C#CCC3CCCC3)ccc2S(=O)(=O)N([C@@H](C)CO)C[C@H]1C`, for which the activity (Tm shift, normalised) is 0.195%.

As for `C[C@@H]1CN([C@H](C)CO)C(=O)c2cc(NS(=O)(=O)c3cn(C)cn3)ccc2O[C@@H](C)CCCCO[C@@H]1CN(C)C(=O)CCC(F)(F)F`, the activity (Tm shift, normalised) was -0.484%.

With `COc1ccc(NC(=O)N(C)C[C@@H]2Oc3ccc(NS(=O)(=O)c4ccc(Cl)cc4)cc3C(=O)N([C@H](C)CO)C[C@@H]2C)cc1`, the activity (Tm shift, normalised) was 0.119%.

In the case of `C[C@@H]1CN([C@H](C)CO)C(=O)c2cc(NC(=O)Cn3cnnn3)ccc2O[C@@H]1CN(C)C(=O)Nc1ccc2c(c1)OCO2`, the activity (Tm shift, normalised) was 0.191%.

With `CCC(=O)Nc1ccc2c(c1)C(=O)N(C)C[C@H](OC)[C@H](C)CN(C(=O)c1ccccn1)[C@@H](C)CO2`, the activity (Tm shift, normalised) is 0.116%.

Take `Cc1cc(C)n(-c2ccc3nncn3n2)n1`: the activity (Tm shift, normalised) was 43.4% (active).

In the case of `O=C(N/N=C/c1ccc([N+](=O)[O-])cc1)c1c[nH]c2ccccc12`, the activity (Tm shift, normalised) is 1.58% (active).

Regarding `CCCN1[C@@H]2c3ccc(C4=CCCC4)c(=O)n3C[C@@H]2[C@@H](CO)[C@@H]1C(=O)NCc1ccccn1`, the activity (Tm shift, normalised) was -0.078%.

Consider `Cn1c(=O)n(C)c2cc(NS(=O)(=O)c3ccc(F)cc3)ccc21`, for which the activity (Tm shift, normalised) is 43.1% (active).

`CCCNC(=O)N1[C@H](C#N)[C@@H](c2ccccc2)[C@H]1CO`: the activity (Tm shift, normalised) was 0.065%.

Consider `Cc1oc(-c2ccccc2F)nc1CS(=O)CC(=O)NCCN1CCCCC1C` (stereo unspecified), for which the activity (Tm shift, normalised) was -0.146%.

As for `Cc1noc(C)c1S(=O)(=O)Nc1ccc2c(c1)CC(=O)N([C@@H](C)CO)C[C@@H](C)[C@H](CN(C)C)O2`, the activity (Tm shift, normalised) is -0.289%.

Take `O=C(CN1CCCCCC1)NCCN1C(=O)S/C(=C\c2ccccc2Cl)C1=O`: the activity (Tm shift, normalised) is 0.458%.

Regarding `CCc1nnc(NC(=O)c2cccc(S(=O)(=O)N(C)c3ccc(OC)cc3)c2)s1`, the activity (Tm shift, normalised) is 0.249%.

Turning to `CN(C)CC(=O)N[C@H]1CC[C@@H](CCNC(=O)C2CCCC2)O[C@@H]1CO`, the activity (Tm shift, normalised) was 0.021%.

In the case of `CN1C(=O)c2cc(NC(=O)c3cccc(F)c3)ccc2OC[C@@H]2O[C@@H](CC(=O)NCC3CCCCC3)CC[C@H]21`, the activity (Tm shift, normalised) is -0.226% and -0.131%.

As to `C/C=C/c1ccc([C@@H]2[C@@H](CO)N(C(=O)c3ccccc3)C23CN(C(C)=O)C3)cc1`, the activity (Tm shift, normalised) was -0.191%.

`O=C(CN1C(=O)NC2(CCCC2)C1=O)Nc1cc(C(F)(F)F)ccc1N1CCOCC1`: the activity (Tm shift, normalised) is 0.22%.

For `COC(=O)[C@]1(C)N[C@H](CN(C)C(=O)c2ccc(C(C)(C)C)cc2)[C@@H]2C(=O)N(C)C(=O)[C@@H]21`, the activity (Tm shift, normalised) was 0.232%.

As for `CC(=O)Nc1ccc(S(=O)(=O)N(CCc2ccccc2)CC(=O)N/N=C/c2ccc(C(=O)O)cc2)cc1`, the activity (Tm shift, normalised) is 1.76% (active).

Take `Cc1nn(Cc2ccccc2)c(C)c1C(=O)NCCN1C(=O)S/C(=C\c2ccc(F)cc2)C1=O`: the activity (Tm shift, normalised) is 0.11%.

As to `C[C@H]1CN([C@@H](C)CO)C(=O)c2cccc(NC(=O)Nc3ccccc3)c2O[C@H]1CN(C)S(=O)(=O)c1ccc(Cl)cc1`, the activity (Tm shift, normalised) was -0.286%.

Consider `CCn1c(C(C)C)n[nH]c1=S`, for which the activity (Tm shift, normalised) is 43.3% (active).

As to `O=C(C1CCCC1)N1[C@H](CO)[C@@H]2c3ccccc3N(S(=O)(=O)c3ccccc3)C[C@@H]21`, the activity (Tm shift, normalised) is 0.581%.

In the case of `O=C(Cn1cnc2c(OCc3ccccc3)ncnc21)NCCCn1ccnc1`, the activity (Tm shift, normalised) is 43.3% (active).

As to `Fc1ccc(-c2ccc(NCCN3CCOCC3)nn2)cc1`, the activity (Tm shift, normalised) was -0.028%.

On to `CCS(=O)(=O)Nc1ccc2c(c1)C(=O)N(C)[C@H]1CC[C@@H](CC(=O)Nc3ccccc3)O[C@H]1CO2`, for which the activity (Tm shift, normalised) was 0.176%.

With `O=S(=O)(c1ccccc1)c1nc(-c2ccccc2F)oc1NCc1cccnc1`, the activity (Tm shift, normalised) is 44.2% (active).

In the case of `Cc1ccc(S(=O)(=O)c2nc(-c3cccs3)oc2NCc2cccnc2)cc1`, the activity (Tm shift, normalised) is 0.137%.

Consider `COc1cccc(-c2ccc(CC[C@H]3O[C@H]4CC[C@@H](CO)O[C@H]4C[C@@H]3NS(C)(=O)=O)cc2)c1`, for which the activity (Tm shift, normalised) is -0.835%.

As to `Cc1ccc(S(=O)(=O)N2C[C@@H](O)COC[C@@H]3O[C@H](CC(=O)NCCCN(C)C)CC[C@H]32)cc1`, the activity (Tm shift, normalised) is 0.016%.

Take `C[C@H]1CCCCO[C@@H](CN(C)Cc2ccccc2)[C@@H](C)CN([C@@H](C)CO)C(=O)c2cc(NC(=O)CCCN(C)C)ccc2O1`: the activity (Tm shift, normalised) was -0.026%.

As to `COc1ccc(Cc2nc3ccc(C(=O)N4CCC(N(C)C)C4)cc3o2)cc1` (stereo unspecified), the activity (Tm shift, normalised) was -0.031%.
